In the supplement of paper PMC3545927:
This is one part of the list. The hit rate among all sequences tested is not known here.

Biological target: furin, P09958
Experiment: furin cleavage Z-score vs untreated control; higher = more cleavage, active = 3.5 or more, inactive = 1 or less, 8 variable residues between constant flanks
Outline: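 The cleavage Z-score was derived for purified furin acting on 8-mer peptides held on magnetic beads and fused to a cDNA oligonucleotide. Digests lasted 7.5, 15 or 30 min at 1:10 enzyme:substrate in 50 mM HEPES pH 7.5 with CaCl2 and NaCl. Sequencing counts of released DNA, log-transformed against furin-free reactions, were lowess-adjusted and scaled by median absolute deviation.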

Chain of furin, P09958 (P09958 whole entry): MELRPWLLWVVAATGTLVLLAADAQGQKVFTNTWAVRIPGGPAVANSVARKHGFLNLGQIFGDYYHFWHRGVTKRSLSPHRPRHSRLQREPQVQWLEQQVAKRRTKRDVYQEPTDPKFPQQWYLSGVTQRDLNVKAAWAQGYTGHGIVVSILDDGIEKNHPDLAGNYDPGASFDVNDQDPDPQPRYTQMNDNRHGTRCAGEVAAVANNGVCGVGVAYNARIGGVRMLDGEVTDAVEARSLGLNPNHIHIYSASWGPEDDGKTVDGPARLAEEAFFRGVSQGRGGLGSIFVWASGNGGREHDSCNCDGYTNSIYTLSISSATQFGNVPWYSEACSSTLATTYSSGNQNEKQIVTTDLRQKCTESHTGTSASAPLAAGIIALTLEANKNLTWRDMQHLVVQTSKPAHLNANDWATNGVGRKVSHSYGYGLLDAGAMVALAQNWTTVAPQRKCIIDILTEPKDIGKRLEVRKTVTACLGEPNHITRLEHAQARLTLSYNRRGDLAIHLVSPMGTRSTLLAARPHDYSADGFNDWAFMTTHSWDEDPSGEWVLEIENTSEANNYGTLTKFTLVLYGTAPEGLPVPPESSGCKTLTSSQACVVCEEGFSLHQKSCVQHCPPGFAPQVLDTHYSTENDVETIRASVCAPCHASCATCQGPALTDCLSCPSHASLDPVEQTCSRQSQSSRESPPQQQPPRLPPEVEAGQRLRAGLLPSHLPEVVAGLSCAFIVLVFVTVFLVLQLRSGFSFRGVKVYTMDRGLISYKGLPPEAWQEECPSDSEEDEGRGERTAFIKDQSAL

Row | Sequence | furin cleavage Z-score (7.5 min) | furin cleavage Z-score (15 min) | furin cleavage Z-score (30 min)
1 | CATTCCSGSWAGNASASA [HC1880] | -0.863 (inactive) | -1.92 (inactive) | -0.734 (inactive)
2 | CAQVPCHRPSAGNASASA [HC2322] | 0.276 (inactive) | 1.25 | 1.48
3 | CAKKKRAACKAGNASASA [FS-2541] | 0.497 (inactive) | -0.617 (inactive) | 1.88
4 | CAKKKRKFSKAGNASASA [FS-2866] | -0.0204 (inactive) | -0.905 (inactive) | -0.0235 (inactive)
5 | CAKKKRVVPKAGNASASA [FS-2122] | -1.74 (inactive) | -0.376 (inactive) | -0.937 (inactive)
6 | CAKRKRSKRKAGNASASA [FS-1223] | 10.8 (active) | 10.5 (active) | 8.25 (active)
7 | CAKKKRKKRKAGNASASA [FS-673] | 4.92 (active) | 5.01 (active) | 5.6 (active)
8 | CAKKKRRKRKAGNASASA [FS-1218] | 5.44 (active) | 7 (active) | 6.09 (active)
9 | CAKNMRRKRKAGNASASA [FS-1222] | 9.63 (active) | 9.29 (active) | 7.84 (active)
10 | CAGRSHSKRKAGNASASA [FS-245] | 1.44 | 0.295 (inactive) | 1.58
11 | CALGALTGTYAGNASASA [HC631] | -0.145 (inactive) | 0.814 (inactive) | 0.51 (inactive)
12 | CAVFPDLGVRAGNASASA [HC1451] | -2.35 (inactive) | -0.19 (inactive) | 0.302 (inactive)
13 | CARQMRSVDVAGNASASA [FS-3039] | 2.09 | 3.9 (active) | 5.69 (active)
14 | CARQMRSASIAGNASASA [FS-2400] | 0.584 (inactive) | 2.25 | 4.94 (active)
15 | CARRKKILDVAGNASASA [FS-3049] | 0.884 (inactive) | 0.207 (inactive) | -1.99 (inactive)
16 | CARQNRSRSIAGNASASA [FS-2362] | -0.846 (inactive) | 0.141 (inactive) | -0.0686 (inactive)
17 | CARERRWQDVAGNASASA [FS-1698] | -0.457 (inactive) | 0.122 (inactive) | 1.79

Row | Sequence | furin cleavage Z-score (7.5 min) | furin cleavage Z-score (15 min) | furin cleavage Z-score (30 min)
18 | CARVTRSLDVAGNASASA [FS-3127] | 5.89 (active) | 8.68 (active) | 7.6 (active)
19 | CAVVCCSMSIAGNASASA [HC2084] | -0.331 (inactive) | -1.27 (inactive) | 0.12 (inactive)
20 | CAEKMALYDVAGNASASA [HC1456] | 0.218 (inactive) | -0.51 (inactive) | 0.171 (inactive)
21 | CARKWRSWKVAGNASASA [FS-2274] | 1.07 | 1.35 | 0.0619 (inactive)
22 | CAGGDIYHSVAGNASASA [HC1649] | -1.03 (inactive) | -0.366 (inactive) | -0.802 (inactive)
23 | CASSPCSAHLAGNASASA [HC2497] | 0.244 (inactive) | 0.911 (inactive) | 0.262 (inactive)
24 | CAAVLTSMLTAGNASASA [HC1245] | -1.15 (inactive) | 1.56 | 0.027 (inactive)
25 | CAVSRRARRFAGNASASA [FS-1436] | 10.2 (active) | 11.6 (active) | 10.4 (active)
26 | CARSNRQLGIAGNASASA [FS-2185] | 0.465 (inactive) | -0.691 (inactive) | 0.216 (inactive)
27 | CAAAARARRFAGNASASA [FS-1108] | 2.41 | 5.92 (active) | 6.24 (active)
28 | CANWQKLETFAGNASASA [HC1037] | 0.812 (inactive) | -1.06 (inactive) | 0.807 (inactive)
29 | CAAAAAAAAAAGNASASA [NE2] | 2.09 | 0.496 (inactive) | 2.15
30 | CAVSRRSRGIAGNASASA [FS-2857] | 1.63 | 3.08 | 4.54 (active)
31 | CAVSKRHVRIAGNASASA [FS-2114] | -0.647 (inactive) | 1.47 | 2.71
32 | CANFHKARRFAGNASASA [FS-1143] | -0.34 (inactive) | -0.616 (inactive) | -0.0235 (inactive)
33 | CANWQRARRFAGNASASA [FS-912] | 3.9 (active) | 4.91 (active) | 5.21 (active)
